From PubChem BioAssay
FBA Mtb inh: Mtb FBA enzyme inhibitors, primary screen, biochemical, fluorescence, strain H37Rv. Fructose-bisphosphate aldolase (Mycobacterium tuberculosis (strain ATCC 25618 / H37Rv)), …. purified M. tuberculosis FBA, fluorescence read-out. inhibition, % at 1 µM. actives 2.3% (n = 360,000). AID 588726, 2011; in the data active = inhibition above about 27%
Anthrax LF inh2: Bacillus anthracis LF protease inhibitors, primary screen, biochemical, multiplex microsphere, MLPCN library | inhibition, % at 10 µM | actives 0.12% (n = 360,000) | Lethal factor (Bacillus anthracis), P15917 | multiplex microsphere protease cleavage assay
Target sequence (P15917 whole entry, looked up): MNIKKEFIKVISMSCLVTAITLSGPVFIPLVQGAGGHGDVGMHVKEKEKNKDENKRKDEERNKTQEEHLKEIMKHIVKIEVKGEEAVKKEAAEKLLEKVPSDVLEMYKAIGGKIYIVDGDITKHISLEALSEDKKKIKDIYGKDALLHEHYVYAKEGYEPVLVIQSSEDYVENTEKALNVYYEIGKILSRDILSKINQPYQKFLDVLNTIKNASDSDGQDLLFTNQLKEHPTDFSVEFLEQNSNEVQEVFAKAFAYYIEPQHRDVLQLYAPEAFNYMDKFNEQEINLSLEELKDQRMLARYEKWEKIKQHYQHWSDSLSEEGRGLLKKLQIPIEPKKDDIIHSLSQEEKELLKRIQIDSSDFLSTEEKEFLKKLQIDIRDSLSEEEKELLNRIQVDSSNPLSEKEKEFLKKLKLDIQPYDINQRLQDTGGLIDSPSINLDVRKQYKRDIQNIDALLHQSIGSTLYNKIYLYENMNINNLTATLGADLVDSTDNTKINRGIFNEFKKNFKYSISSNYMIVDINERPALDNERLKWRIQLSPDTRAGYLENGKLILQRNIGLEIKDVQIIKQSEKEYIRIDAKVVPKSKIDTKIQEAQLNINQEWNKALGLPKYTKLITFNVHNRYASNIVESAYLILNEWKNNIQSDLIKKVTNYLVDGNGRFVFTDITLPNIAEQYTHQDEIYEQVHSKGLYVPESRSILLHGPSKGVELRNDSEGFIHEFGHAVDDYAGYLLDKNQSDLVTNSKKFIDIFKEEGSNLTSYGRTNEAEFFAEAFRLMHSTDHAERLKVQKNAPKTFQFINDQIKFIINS
BoNT A protease: BoNT/A light chain protease inhibitors, primary screen, biochemical, flow cytometry, MLPCN library. AID 588499, 2011. Botulinum neurotoxin type A light chain protease (Clostridium botulinum A str. ATCC 3502). inhibition, % at 10 µM. actives 0.17% (n = 360,000). multiplex microsphere protease substrate cleavage
Bead autofluor: counter-screen for toxin protease inhibitors: compound fluorescence. actives 3.1% (n = 360,000). fluorescence intensity (no concentration beside the values). compound autofluorescence counterscreen, microsphere flow cytometry; hits give high values; in the data active = fluorescence intensity above about 16000; inconclusive = no clear call, values can overlap the other calls
BoNT-F LC inh: BoNT/F light chain protease inhibitors, primary screen, biochemical, flow cytometry, MLPCN library | actives 0.22% (n = 360,000) | Multiplex microsphere protease cleavage assay | inhibition, % at 10 µM | Botulinum neurotoxin type F light chain protease (Clostridium botulinum); in the data active = inhibition above about 35%, passing the limit was not always enough; inconclusive = no clear call, values can overlap the other calls
GDH-TPI counter: GDH-TPI coupling enzyme inhibitors, primary screen, artefact control for M. tuberculosis FBA inhibitor project, biochemical, absorbance, full deck. actives 1.2% (n = 360,000). AID 588335, 2011. inhibition, % at 4.8 µM. GDH-TPI coupled enzyme counterscreen, NADH absorbance; in the data active = inhibition above about 30%
Of the large screens only hits and unclear results are named; the others gave an inactive call. Most compounds without a hit are left out; they make up all but 6.7% or so of the library. Rule as the data show it, unless noted: active = inhibition above about 30%; inconclusive = no clear call, values can overlap the other calls; inactive = below that.

O=C(CCc1ccccc1)n1nc(-c2ccccc2)nc1NCc1ccco1	Bead autofluor 23164
COc1c(C)cc(S(=O)(=O)N2CCCC2)c(C)c1C	Bead autofluor 17139
Fc1ccccc1CNC(=S)NCc1ccc(Cl)cc1	none
Cc1cccc(OCC(=O)NCC(c2ccco2)N2CCCC2)c1 (stereo not drawn)	Bead autofluor inconclusive
O=C(c1ccc(CS(=O)(=O)c2ccc(Br)cc2)o1)N1CCOCC1	none
Cc1cc(Oc2nnnn2-c2ccccc2)ccc1Cl	BoNT A protease inconclusive, Bead autofluor 19957
COc1ccc(-c2ccnc3nc(N4CCOCC4)nn23)cc1	FBA Mtb inh 84, GDH-TPI counter 34
Cc1ccc2[nH]c(=O)c(CN(Cc3cccs3)Cc3nnnn3Cc3ccccc3)cc2c1	none
O=C1CC(Nc2ccc(N3CCOCC3)cc2)C(=O)N1Cc1ccccc1 (stereo not drawn)	Bead autofluor 22615
CCOc1ccc(NC(=O)c2cccc(-n3cnnn3)c2)cc1	BoNT A protease inconclusive, Bead autofluor 23535
CCc1cc(C(=O)Nc2ccccc2)cs1	Bead autofluor 16734
Cc1ccc(-c2nnn(Cc3nc(N)nc(N4CCOCC4)n3)n2)cc1	Bead autofluor 23278
CCOc1ccccc1/C=N\Nc1cnn(Cc2ccccc2)c(=O)c1Cl	none
Cc1noc(C)c1C(=O)Nc1sc2c(c1C(N)=O)CCC2	none
Cc1ccc(S(=O)(=O)C2CCCCC2=O)cc1 (stereo not drawn)	none
CC1(C)CC(=O)C=C(/C=C/c2ccccc2)C1	GDH-TPI counter 48.7
Cc1nn(C(=O)CNC(=O)c2ccccc2)c(C)c1C	none
Cn1c(SCc2cccc(F)c2)nnc1-c1ccccn1	Bead autofluor 16789
Cc1nnc(NC(=O)CCN2C(=O)/C(=C\c3ccccc3)SC2=S)s1	none
Cc1ccsc1/C=N/NC(=O)c1ccc2c(c1)OCCO2	BoNT-F LC inh inconclusive, GDH-TPI counter 34
COc1ccc(-c2nnc3c4ccccc4c(C)nn23)cc1	Bead autofluor 22622
O=C(Nc1cccc(Cl)c1)C1=CC=CN2CCS(=O)(=O)N=C12	none
CC(C)c1nc2oc3c(NCc4ccccn4)ncnc3c2c2c1COC(C)(C)C2	none
CC(=O)NS(=O)(=O)c1ccc(NC(=O)/C=C/c2cn(-c3ccccc3)nc2-c2ccccc2)cc1	GDH-TPI counter 43
Cc1ccc(C(=O)N2CCCC2)cc1S(=O)(=O)Nc1ccccc1	none
COc1ccc(N(CC(=O)Nc2c(C)n(C)n(-c3ccccc3)c2=O)S(=O)(=O)c2ccc(C)cc2)cc1	none
CCN1CCN(C(=O)Nc2ccc(OC)cc2OC)CC1	none
Cc1cc(NC(=O)c2ccc3nccnc3c2)ccc1Br	none
CS(=O)(=O)N(CC(=O)Nc1ccccc1Sc1ccccc1)C1CCCCC1	BoNT A protease inconclusive, Bead autofluor 22169
CC(=O)c1cccc(NC(=O)C(C)OC(=O)C2=NNC(=O)CC2)c1 (stereo not drawn)	none
CC1Cc2ccccc2N1C(=O)CN1CCCCC1 (stereo not drawn)	none
CCC(C)Nc1nc(Cl)nc(NCCOc2ccccc2)n1 (stereo not drawn)	none
Cc1cc(C)cc(N(CC(=O)NC2CCCCC2)C(=O)CNC(=O)c2ccco2)c1	none
O=C(c1cc(-c2ccccc2O)on1)N1CCc2ccccc2C1	none
CCN(C(=O)CN1C(=O)S/C(=C\c2ccc(F)cc2)C1=O)C1CCS(=O)(=O)C1 (stereo not drawn)	GDH-TPI counter 36
CN(C)c1nc(NCc2ccccc2)nc(SCC(=O)Nc2ccc(Cl)c(Cl)c2)n1	Bead autofluor 19687
COc1ccc(-n2c(CN3CCC(C(N)=O)CC3)nc3ccc([N+](=O)[O-])cc3c2=O)c(OC)c1	none
COc1ccc(CCn2c(N)c(C#N)c3nc4ccccc4nc32)cc1OC	none
O=C(O)c1ccc(OCCN2CCCC2=O)cc1	Bead autofluor 19644
CC(C)NC(=O)CSCc1c(F)cccc1Cl	Bead autofluor 16724
C/C=C(\C)c1nnc(NC(=O)c2ccco2)s1	GDH-TPI counter 33
CCOc1ccc(-c2c(C(=O)N/N=C/c3ccc(C)s3)nnn2-c2nonc2N)cc1	GDH-TPI counter 37
COc1ccc(NS(=O)(=O)Cc2ccccc2)cc1OC	Bead autofluor 21419
COc1ccccc1Cc1noc(COc2cccc(C)c2C)n1	Bead autofluor 16962
Cn1c(N2CCOCC2)c(/C=N/OC(=O)c2ccc(F)cc2)c2ccccc21	none
CCOC(=O)N1CCC(NC(=O)c2oc3c(C)c(C)ccc3c2C)CC1	none
CCn1c(SCC(=O)Nc2ccc(Cl)cc2)nc2nc3c(cc2c1=O)CCCC3	none
CCN(C(=O)c1ccc(NC(C)=O)cc1)c1ccccc1	Bead autofluor 21341
CCOC1(C(F)(F)F)NC(=O)N(Cc2ccc(OC)cc2)C1=O (stereo not drawn)	Bead autofluor 19545
COc1cccc(NC(=O)COC(=O)/C=C/c2ccc(Cl)cc2Cl)c1	none
Cn1cncc1C#Cc1ccc2cc(CCCO)oc(=O)c2c1	FBA Mtb inh 47, GDH-TPI counter 34
CC(C)CCNC(=O)c1ccc(CSCc2cccc(F)c2)o1	Bead autofluor 17562
CCN1C2=C(C(=O)CCC2)C(c2ccc(O)c(Br)c2)C2=C1CCCC2=O	none
Cc1cc(/C=C(\C#N)C(=O)NCCc2c[nH]c3ccccc23)c(C)n1C	none
Cc1cc(S(=O)(=O)N2CCCC2)c(C)s1	Bead autofluor 20695
O=C(Nc1nccs1)C1CCCN1/C=C/C(=O)C(F)(F)F (stereo not drawn)	GDH-TPI counter 35
CCCCOc1ccc(-c2nc(=S)[nH][nH]2)cc1	BoNT A protease inconclusive, Bead autofluor 16673
CN=C1SC(CC(=O)Nc2ccc(N3CCOCC3)cc2)C(=O)N1C (stereo not drawn)	BoNT A protease inconclusive, Bead autofluor 25216
COc1ccc(/C=N/NC(=O)c2cc(Br)ccc2O)cc1Cn1cc(Cl)cn1	none
